According to paper PMC5540273 (PLoS ONE, 2017):

Experiments:
Conditions in all cases: concentration: 1 μM,replicates: in singlicate; n = 1
NEK11 = system: NEK11
NEK1 = system: NEK1
NEK2 = system: NEK2
NEK3 = system: NEK3
NEK4 = system: NEK4
NEK5 = system: NEK5
NEK6 = system: NEK6
NEK7 = system: NEK7
NEK9 = system: NEK9
NIK = system: T1, NIK
T1 construct: gene MAP3K14
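Also: KINOMEscan kinase panel screen.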

Row | SMILES | %Inh (NEK11) [%] | %Inh (NEK1) [%] | %Inh (NEK2) [%] | %Inh (NEK3) [%] | %Inh (NEK4) [%] | %Inh (NEK5) [%] | %Inh (NEK6) [%] | %Inh (NEK7) [%] | %Inh (NEK9) [%] | %Inh (NIK) [%]
1 | Cc1ccn2nc(-c3ccc(F)cc3)c(-c3ccncc3)c2c1.Cl [GW457859] | 43 | 12 | 0 | 3 | 0 | 0 | 0 | 0 | 4 | 38
2 | CCOC(=O)N1CCC(n2cnc(-c3ccc(F)cc3)c2-c2ccnc(N)n2)CC1 [SB-219952] | 20 | 0 | 0 | 21 | 15 | 26 | 0 | 31 | 23 | 0
3 | Cl.Nc1n[nH]c2cc(-c3ccccn3)ccc12 [GSK2189892] | 0 | 0 | 0 | 1 | 0 | 0 | 0 | 0 | 3 | 0
4 | CNC(=O)c1ccccc1Nc1nc(Nc2cccc(CS(C)(=O)=O)c2)ncc1C.O=CO [GSK1520489] | 66 | 71 | 78 | 86 | 70 | 100 | 83 | 94.9 | 78 | 23
5 | COc1cccc(C2=C(Nc3cccc(Cl)c3)C(=O)NC2=O)c1 [SB-341556] | 0 | 0 | 13 | 5 | 29 | 0 | 0 | 5 | 1 | 26
6 | O=c1[nH]cc(-c2ccc(O)cc2)c2sc(-c3ccncc3)cc12 [GSK1033723] | 23 | 0 | 0 | 0 | 0 | 17 | 0 | 0 | 18 | 0
7 | CC(C(=O)NC1CCN(c2ccnc(Nc3ccc(F)cc3)n2)C1)c1ccc(Cl)cc1 (stereo not shown) [GSK1379713] | 25 | 0 | 0 | 0 | 0 | 15 | 0 | 28 | 34 | 11
8 | O=C(Nc1cccc(Oc2ccc3nccn3n2)c1)Nc1cccc(C(F)(F)F)c1 | 0 | 0 | 8 | 7 | 0 | 0 | 0 | 0 | 0 | 27
9 | COc1cccc(CNC(=O)NC2CCN(c3ccnc(Nc4cc(OC)c(OC)c(OC)c4)n3)C2)c1 (stereo not shown) [GSK1379765] | 15 | 0 | 0 | 45 | 31 | 95.9 | 0 | 15 | 31 | 30
10 | C[C@@H](Oc1cc(-n2cnc3ccc(-c4ccncc4)cc32)sc1C(N)=O)c1ccccc1Cl [GSK483724] | 0 | 51 | 86 | 0 | 4 | 72 | 14 | 17 | 76 | 1
11 | CN1CCN(CCCNc2nccc(-c3c(-c4ccc(F)cc4)nn4cc(C(N)=O)ccc34)n2)CC1 [GW622475] | 0 | 0 | 8 | 6 | 10 | 15 | 0 | 25 | 41 | 5
12 | COc1cccc(OC)c1C(=O)Nc1cccc(-c2nn3ccccc3c2-c2ccnc(Nc3cccc(F)c3)n2)c1 [GSK361065] | 0 | 0 | 4 | 7 | 0 | 10 | 17 | 0 | 0 | 0
13 | Cl.Cl.NC[C@H](CC1CCCCC1)NC(=O)c1ccc(-c2ccnc3[nH]ccc23)s1 [GSK1581428] | 0 | – | 0 | 0 | 14 | 15 | 0 | 1 | 17 | 0
14 | O=C(NOCC1CC1)c1cc(Br)c(F)c(F)c1Nc1ccc(I)cc1Cl | 0 | 0 | 0 | 43 | 0 | 0 | 0 | 0 | 0 | 0
15 | CS(=O)(=O)c1cccc(CNc2nc(Nc3ccc4c(c3)[C@@H]3C[C@@H]4CNC3=O)ncc2C(F)(F)F)c1 | 0 | 0 | 0 | 23 | 1 | 0 | 19 | 12 | 2 | 26
16 | CS(=O)(=O)Nc1ccc(-c2ccnc3[nH]ccc23)cc1 [GSK993273] | 17 | 15 | 0 | 4 | 16 | 2 | 0 | 10 | 14 | 22
17 | CCCC(=O)Nc1n[nH]c2ncccc12 [SB-601436] | 4 | 0 | 0 | 0 | 0 | 0 | 0 | 13 | 0 | 10
